# Results from PubChem BioAssay AID1489 (National Center for Advancing Translational Sciences (NCATS), 2009).
# Results filed as inconclusive are left out. Entries that show only a call come without a potency. Calls of active or inactive are those of the source. Calls follow the shape of the dose curve; as a rule, active = well fitted antagonist curve with a large enough effect in the main read-out, with a control signal flat; inconclusive = small, poorly fitted or top-dose-only effect; inactive = no such curve, though single readings can be large or run the other way.
# Molecular target: Neuropeptide S receptor (Homo sapiens) (UniProt Q6W5P4)
# Sequence (Q6W5P4 whole entry, looked up): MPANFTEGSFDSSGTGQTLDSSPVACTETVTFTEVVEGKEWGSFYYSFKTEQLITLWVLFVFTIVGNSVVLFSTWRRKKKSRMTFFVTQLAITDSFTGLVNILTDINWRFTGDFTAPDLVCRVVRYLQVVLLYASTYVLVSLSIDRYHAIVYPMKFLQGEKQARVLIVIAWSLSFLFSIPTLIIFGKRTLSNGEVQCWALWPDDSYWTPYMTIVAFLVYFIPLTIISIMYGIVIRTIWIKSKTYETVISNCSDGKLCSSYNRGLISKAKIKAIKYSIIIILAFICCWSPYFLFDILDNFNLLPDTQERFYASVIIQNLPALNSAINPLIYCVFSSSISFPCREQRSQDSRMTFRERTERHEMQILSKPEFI
# Assay: Confirmation Concentration-Response Assay for Antagonists of the Neuropeptide S Receptor: Calcium Signal Transduction
# Settings: CHO-NPSR cells, NPS-induced calcium flux, FDSS; series mostly up to 19.3 µM
# Source text: NIH Chemical Genomics Center [NCGC] NIH Molecular Libraries Probe Production centers Network [MLPCN] MLPCN Grant: X01-DA026210-01 Assay Submitter (PI): Heilig, Markus Alexander NCGC Assay Overview: Neuropeptide S receptor (NPSR), previously known as GPR154, is a recently de-orphanized G protein coupled receptor. Its endogenous ligand is the 20 amino acids peptide Neuropeptide S (NPS). […] NPS and its receptor are found in various tissues. Specifically they are highly expressed in brain areas that have been implicated in modulation of arousal, stress and anxiety. Central administration of NPS in mice produces an unusual profile of activity by inducing wakefulness and arousal, while at the same time suppressing anxiety. Therefore, NPSR may represent a novel drug target for the treatment of sleep and anxiety disorders. To identify NPSR antagonists, we developed a cell-based assay with transfected NPS receptor. NPS can stimulate the production of cAMP as well as release intracellular calcium in Chinese hamster ovary cells stably expressing NPS receptor. This change in intracellular calcium can be detected using a calcium indicator dye on a calcium imaging plate reader system (FDSS).
# NCGC Assay Protocol Summary: A Chinese hamster ovary (CHO) cell line stably expressing the NPS receptor (CHO-NPSR) was obtained from Dr. Heilig lab at NIAAA and maintained in F-12 Kaighn's media (Invitrogen, Carlsbad, CA, 21127) supplemented with 10 % FBS, 100 units/ml penicillin, 100 ug/ml streptomycin and 250 ug/ml geneticin at 37C, 5% CO2 in a humidified atmosphere. Before the assay, aliquots of cells were frozen and stored at -135C. The assay was performed on a FDSS-7000 kinetic plate reader in 1536-well format. For both agonist (1-220s) and antagonist (221-400s) phases, the maximums of kinetic fluorescence responses were converted separately into text files using the instrument's software data export utility. Data for agonist response were normalized to the controls for basal activity (DMSO only) and 100% activation (NPS). […] AC50 values were determined from concentration-response data modeled with the standard Hill equation. NPS 1536-well FDSS assay protocol: (1) Frozen CHO-NPSR cells were thaw, washed once with fresh media and resuspended in F-12 Kaighn's media supplemented with 10 % FBS, 100 units/ml penicillin and 100 ug/ml streptomycin. Cells were plated at 3 ul/well (1200 cells) to black, clear-bottom, tissue-culture treated 1536-well plates, and then cultured at 37C, 5 % CO2 for 16 to 30 hours. (2) Add 3 ul of calcium dye (from High Performance PBX Calcium Assay Kit, BD Biosciences). The calcium dye was prepared according to the manufactory's instruction. (3) Incubation at 37C, 5 % CO2 for 60 to 120 min. (4) Load plates to FDSS-7000. The following steps were performed on FDSS-7000. (5) Record fluorescent background (Ex 480 nm, Em 520-560 nm) for 10 s. (6) Add 23 nl/well of compound in DMSO solution. The final titration for each compound was between 0.6 nM and 46 uM. Record agonist response for 210 s. (7) Add 2 ul of stimulation reagent (1X HBSS buffer, 0.1% BSA, 60 nM NPS). Record antagonist response for 140 s. Keywords: MLSMR, MLPCN, NIH Roadmap, qHTS, NCGC, NPS, Neuropeptide S Antagonists
row,SMILES,Potency
1,CCOC(=O)C1CCCN(c2ncnc3c2oc2ccccc23)C1 (stereo not given),12.6 µM (active)
2,Cc1ccc(-c2ccc(/C=C3\C(=O)ON=C3c3ccccc3)o2)c([N+](=O)[O-])c1,2.82 µM (active)
3,O=C(O)C1CCN(c2nc(-c3ccccc3)nc3c2oc2ccccc23)CC1,inactive
4,COc1ccc(-c2cc(N)n(S(=O)(=O)c3c(F)c(F)c(F)c(F)c3F)n2)cc1OC,7.08 µM (active)
5,O=C(COC(=O)c1ccccc1C(=O)c1ccc(Cl)c([N+](=O)[O-])c1)NC1CCCCCC1,4.47 µM (active)
6,Cc1nnc(NC(=O)c2cccc(S(=O)(=O)N3CCc4ccccc43)c2)s1,inactive
7,COc1ccc(OC)c(C2C(C(=O)Nc3nc4ccccc4s3)=C(C)NC3=C2C(=O)CCC3)c1 (stereo not given),2.82 µM (active)
8,Cc1ccc(S(=O)(=O)Nc2ccccc2CNc2c(C)n(C)n(-c3ccccc3)c2=O)cc1,inactive
9,CCCCOc1ccc(OCCCN2CCOCC2)cc1,inactive
10,CCC(C)n1c(=O)c(C(=O)Nc2ccccc2S(N)(=O)=O)c(O)c2ccccc21 (stereo not given),inactive
11,Cc1cc2nc3ccc(=[N+](C)C)cc-3sc2cc1N,inactive
12,c1ccc(-c2ccc(-c3nc(-c4cccnc4)no3)cc2)cc1,inactive
13,O=C(N1CCOCC1)C1(c2ccc(Cl)cc2)CCCC1,inactive
14,Cc1nn(C(=O)c2cccs2)c(N)c1-c1ccccc1,inactive
15,Cc1ccc(/C=C2\SC(=S)N(CC(=O)Nc3ncc(Cc4ccccc4Cl)s3)C2=O)cc1,inactive
16,O=C1Nc2ccc(S(=O)(=O)N3CCCC3C(=O)O)c3cccc1c23 (stereo not given),inactive
17,CCOc1ccc(N2C(=O)CC(NCCc3ccncc3)C2=O)cc1 (stereo not given),inactive
18,C(=N\Nc1nc(-c2ccccn2)nc2ccccc12)/c1ccccc1,inactive
19,CC(=O)n1nc2nc(C)cc(C)c2c1N,inactive
20,Nn1c(COc2ccccc2)nnc1SCc1cc(=O)[nH]c2ccccc12,inactive

row,SMILES,Potency
1,O=C(O)CCCCCNc1nc(=S)[nH]c2ccccc12,inactive
2,CCC(Sc1ccc2nnc(-c3cccnc3)n2n1)C(=O)O (stereo not given),inactive
3,COCCCn1c(SCc2cc(=O)[nH]c3ccccc23)nnc1-c1ccco1,inactive
4,CCOC(=O)c1cnc(-n2nc(C)cc2C)nc1NC1CCCC1,2.82 µM (active)
5,O=C(CSc1n[nH]c(-c2cccnc2)n1)Nc1ccnc2ccccc12,inactive
6,N=C1c2ccccc2CN1c1ccc(N2CCOCC2)c(S(=O)(=O)Nc2ccc(Cl)cc2)c1,1.41 µM (active)
7,NC(=O)OCC(COC(N)=O)c1ccccc1,inactive
8,CCCCCN1C=CC=C/C1=C\C=C(C#N)C#N,inactive
9,N#Cc1cnn(-c2ncnc3sc4c(c23)CCCC4)c1N,inactive
10,CCC(c1nnnn1C1CCCC1)N1CCN(c2ccccc2)CC1 (stereo not given),inactive
11,CN(CC(=O)NCc1ccc(F)cc1)S(=O)(=O)c1cccc2nsnc12,inactive
12,O=C(c1ccccc1-c1nc2ccccc2[nH]1)N1CCCCC1,inactive
13,C=CCn1c(SCCN2C(=O)c3ccccc3C2=O)nc2scc(-c3ccccc3)c2c1=O,inactive
14,CN(C)c1ccc(N2CN=C3SCC(=O)N3C2)cc1,inactive
15,C=CCNC(=O)/C(C#N)=C/c1cn(-c2ccccc2)nc1-c1ccc(OC)c([N+](=O)[O-])c1,inactive
16,COC(=O)c1ccc(C(=O)OC)c(NC(=O)CSc2cccc[n+]2[O-])c1,inactive
17,S=C(Nc1ccccc1)Nc1nccs1,inactive
18,COc1cccc(N2CCN(c3ncnc4c3[nH]c3ccc(F)cc34)CC2C)c1 (stereo not given),0.631 µM (active)
19,CS(=O)(=O)c1nc(-c2ccccc2)cc(C(F)(F)F)n1,7.94 µM (active)
20,COc1cccc2sc(Nc3nc(-c4ccccn4)cs3)nc12,3.16 µM (active)
